# Screens as filed in PubChem BioAssay.
# This is a sample that favours compounds with a hit; in the whole collection about 2.9% have one here.
# GRK2 inh – compounds blocking aptamer binding on GRK2 – biochemical, human GRK2, bead flow cytometry, HTS, primary screen; Beta-adrenergic receptor kinase 1 (Homo sapiens), P25098; FAM-aptamer displacement from GRK2; inhibition of aptamer binding, % at 10 µM; 330,000 tested, 0.59% active;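 active = inhibition of aptamer binding above 40%, roughly 3 SD of noise, on plates passing a quality check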;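 also: median bead fluorescence of bound FAM aptamer so fluorescent compounds give negative values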
# MEKK2 mut-MEK5 – MEK5 binding signal on mutant MEKK2 PB1, primary screen, biochemical, multiplex bead flow cytometry, Alexa488-MEK5 | Alexa488-MEK5 binding to MEKK2 mutant | percent response, % at 10 µM | 290,000 tested, 0.35% active | AID 1530, 2009; in the data active = percent response above about 24%, passing the limit was not always enough
# MEKK2wt PB1 HTS – modulators of MEK5 binding to wildtype MEKK2, primary screen, biochemical, multiplex bead flow cytometry, Alexa488-MEK5; Alexa488-MEK5 binding to MEKK2 WT; actives lie on both sides; binding response (% of control), % at 10 µM; 290,000 tested, 1.1% active; in the data active = binding response below about 67% or above about 130%
# MEKK3 PB1 HTS – modulators of MEKK3-MEK5 PB1 binding, primary screen, biochemical, wildtype MEKK3, multiplex bead flow cytometry, Alexa488-MEK5; Mitogen-activated protein kinase kinase kinase 3 (Homo sapiens), Q99759; AID 1529, 2009; binding response (% of control), % at 10 µM; bead-based flow cytometry, Alexa488-MEK5 binding to MEKK3; actives lie on both sides; 0 = blocked by unlabeled MEK5, 100 = vehicle; 290,000 tested, 1.4% active;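 active = binding response more than 3 SD above or below the average of its plate-row segment, actives on both sides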;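 also: Alexa488 bead fluorescence after subtracting the streptavidin-only scavenger bead signal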
# B2AR ag – beta2AR agonists driving receptor internalization, primary screen, cell-based, FAP fluorogen, flow cytometry. Beta-2 adrenergic receptor (Homo sapiens), P07550. Am2.2-beta2AR cells. response, % (test concentration not listed). 340,000 tested, 0.43% active. AID 504454, 2011;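 active = response above a set limit, near 3 SD of response in nonfluorescent compounds, cut at about 42% in these data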
# Target sequence (P07550 whole entry, looked up): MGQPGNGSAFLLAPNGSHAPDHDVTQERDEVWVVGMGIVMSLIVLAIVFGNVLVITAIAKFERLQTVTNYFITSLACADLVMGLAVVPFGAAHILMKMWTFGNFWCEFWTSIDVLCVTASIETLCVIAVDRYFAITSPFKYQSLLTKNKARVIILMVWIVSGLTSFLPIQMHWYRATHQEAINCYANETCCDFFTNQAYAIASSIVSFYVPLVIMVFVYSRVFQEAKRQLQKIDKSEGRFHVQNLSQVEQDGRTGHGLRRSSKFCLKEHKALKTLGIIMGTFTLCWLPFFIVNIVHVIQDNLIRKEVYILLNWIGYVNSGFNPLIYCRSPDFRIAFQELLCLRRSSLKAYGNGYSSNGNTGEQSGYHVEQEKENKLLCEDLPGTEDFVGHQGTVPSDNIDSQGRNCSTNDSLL
# MEKK2wt confirm – modulators of MEK5 binding to wildtype MEKK2, confirmation, biochemical, single concentration, multiplex bead flow cytometry. binding response (% of control), % at 10 µM. shares compounds with MEKK3 PB1 HTS. Alexa488-MEK5 binding to MEKK2 WT; actives lie on both sides. 5,900 tested, 2.4% active; in the data active = binding response below about 16% or above about 210%; inactive = in between
# MEKK2mut-MEK5 – mutant MEKK2 PB1-MEK5 binding signal retest – biochemical, single concentration, multiplex bead flow cytometry, confirmation | 5,900 tested, 2% active | percent response, % at 10 µM | AID 1893, 2009 | shares compounds with MEKK3 PB1 HTS | Alexa488-MEK5 binding to MEKK2 mutant; in the data active = percent response mostly above about 71%, no sharp cut-off; inactive = mostly below about 38%;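 also: higher means compound restores mutant binding toward wildtype level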
# MEKK3 confirm – MEKK3 wild-type PB1 binding to MEK5, inhibitors, confirmation, biochemical, bead multiplex flow cytometry, single concentration, wildtype; shares compounds with MEKK3 PB1 HTS; Alexa488-MEK5 binding to MEKK3; stronger effect = lower value; binding response (% of control), % at 10 µM; 5,900 tested, 1.8% active;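 active = binding response below 72% of control, or above a set upper limit, though filed actives all read lower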;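 also: 100% = DMSO only wells and 0% = binding blocked by excess unlabeled MEK5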
# * hit, by the source's call; / = no result shown; [ ] = another dose, or the depositor's remark.
SMILES,GRK2 inh,MEKK2 mut-MEK5,MEKK2wt PB1 HTS,MEKK3 PB1 HTS,B2AR ag,MEKK2wt confirm,MEKK2mut-MEK5,MEKK3 confirm
O=C(CN1C(=O)NC2(CCCCCC2)C1=O)N1CCC(Cc2ccccc2)CC1,1.0,-1.0,3.0*[inhibitor],3.0*[inhibitor],-3.3,99.0,-4.0,96.0
COc1ccc(-[n+]2c(C)cc(/C=C3\Sc4ccccc4N3C)cc2C)cc1,79.0*,-5.0,29.0*[inhibitor],71.0*[inhibitor],/,61.0,-22.0,88.0
COc1ccc(C(CNC(=O)c2oc3ccc(OC)cc3c2C)N2CCCC2)cc1 (configuration not stated),0.0,/,/,/,6.4,/,/,/
Cc1ccc(-c2nc3ccccc3c(=O)n2NC(=O)c2cccs2)cc1,0.0,1.0,104.0,129.0*,-2.2,99.0,0.0,101.0
CCN(C(=O)CSc1ncccc1C(=O)Oc1cccc([N+](=O)[O-])c1)c1cccc(C)c1,0.0,1.0,107.0,138.0*,19.2,101.0,1.0,104.0
O=C(NS(=O)(=O)Oc1ccc(Cl)cc1)OC[C@@H]1CCCN2CCCC[C@H]12,5.0,1.0,113.0,149.0*,-2.6,102.0,2.0,100.0
Cc1ccc(S(=O)(=O)NCC(=O)NCC(=O)N(C)Cc2ccc3ccccc3c2)cc1C,2.0,-4.0,97.0,100.0,1.2,/,/,/
Cc1cc(N/N=C/c2ccccc2O)c2ccccc2n1,0.0,14.0,186.0*,108.0,4.0,135.0,14.0,102.0
CC1(c2ccc3ccccc3c2)NC(=O)N(CC(=O)Nc2cccc(S(=O)(=O)N3CCOCC3)c2)C1=O (configuration not stated),2.0,-1.0,97.0,98.0,-4.9,/,/,/
COc1cccc(C(=O)NC(=S)Nc2ccc(N(C)C)cc2)c1,0.0,2.0,106.0,141.0*,1.9,116.0,9.0,104.0
Cc1cccc(NS(=O)(=O)c2c(C)n[nH]c2C)c1,3.0,-5.0,90.0,81.0*[inhibitor],0.8,96.0,-11.0,94.0
CC(=O)c1cccc(N(C(=O)c2cnccn2)C(C(=O)NCc2ccccc2)c2ccco2)c1 (configuration not stated),0.0,9.0,118.0,124.0*,6.1,100.0,5.0,97.0
Cc1cc(C)cc(NC(=S)N2CC(C)OC(C)C2)c1 (configuration not stated),4.0,-3.0,95.0,98.0,2.2,/,/,/
O=C(CSc1n[nH]c(=O)[nH]c1=O)c1ccccc1[N+](=O)[O-],0.0,-33.0,70.0,64.0*[inhibitor],-10.2,102.0,3.0,107.0
CN(C)c1ccc(NC(=O)c2ccc(Cn3cc([N+](=O)[O-])cn3)cc2)cc1,2.0,-13.0,78.0,85.0,17.8,/,/,/
CCOc1ccc(NC(=O)COC(=O)C2C3CC4OC(=O)C2C4C3)cc1 (configuration not stated),2.0,-8.0,99.0,95.0,-1.9,/,/,/
Cc1ccc(S(=O)(=O)N2CCC(C(=O)NCCCN3CCOCC3)CC2)cc1C,0.0,/,/,/,11.8,/,/,/
COc1ccc(CCC(=O)Nc2nnc(C(C)(C)C)s2)cc1,0.0,6.0,110.0,106.0,0.3,/,/,/
O=C1C(c2ccccc2)C2C=CC(C2)N1O (configuration not stated),/,/,/,/,11.9,/,/,/
O=C(NCCCn1ccnc1)/C(=C\c1cccs1)NC(=O)c1cccs1,0.0,0.0,116.0,130.0*,-0.4,100.0,-5.0,101.0
O=C(Nc1cc([N+](=O)[O-])ccc1F)C1CC1,1.0,1.0,102.0,130.0*,1.6,97.0,-13.0,100.0
COCCNCC(=O)N1c2ccccc2Sc2ccccc21,0.0,12.0,109.0,104.0,-1.1,/,/,/
CC1CC(C)CN(S(=O)(=O)c2ccc(C(=O)N(C)Cc3ccccc3)cc2)C1 (configuration not stated),0.0,/,/,/,3.6,/,/,/
C=CCN(C(=O)CSc1nc2c(sc3ccccc32)c(=O)n1CCN(CC)CC)c1ccccc1,0.0,65.0*,192.0*,117.0,22.9,142.0,10.0,98.0
CS(=O)(=O)NCCSCc1ccccc1,0.0,-4.0,102.0,97.0,4.4,/,/,/
SMILES,GRK2 inh,MEKK2 mut-MEK5,MEKK2wt PB1 HTS,MEKK3 PB1 HTS,B2AR ag,MEKK2wt confirm,MEKK2mut-MEK5,MEKK3 confirm
Cn1c(CC(=O)Nc2ccccc2C(F)(F)F)c(Sc2ccccc2)c2ccccc21,0.0,-1.0,95.0,99.0,-5.7,/,/,/
Cc1ccc(NC(=O)CCC(=O)N/N=C/c2ccccc2O)cc1,2.0,6.0,106.0,106.0,-6.8,/,/,/
CCn1ncc(CN2CCC(C(=O)Nc3cccc(-c4cccc(F)c4)c3)CC2)c1C,0.0,11.0,135.0,103.0,-4.7,/,/,/
Oc1ccc(Cl)cc1-c1cc(-c2ccco2)[nH]n1,2.0,-16.0,88.0,78.0*[inhibitor],-12.0,97.0,-12.0,92.0
O=C(Nc1ccc(N2CCOCC2)cc1N1CCOCC1)c1ccc(F)cc1,0.0,/,/,/,-1.4,/,/,/
O=C(c1ccccc1Cl)N1CCN(c2ncccn2)CC1,2.0,/,/,/,-12.8,/,/,/
COc1ccc(CNC(=O)CN(Cc2ccc(F)cc2)C(=O)c2csnn2)cc1,1.0,5.0,124.0,148.0*,1.3,98.0,-2.0,97.0
CCC(C)[C@H](N)c1cn([C@@H](Cc2ccc(O)cc2)C(=O)N2CCNCC2)nn1 (some centres not stated),0.0,4.0,101.0,103.0,-8.1,/,/,/
Cc1cc(Br)ccc1NC(=O)CN(C)C(=O)C1=COCCO1,0.0,/,/,/,0.8,/,/,/
Cc1ccnc(NC(=O)c2cccc(S(=O)(=O)N3CCN(c4ccccc4)CC3)c2)c1,0.0,/,/,/,-2.9,/,/,/
COc1ccc(CN2CCN(CC(O)Cn3c4ccccc4c4ccccc43)CC2)cc1 (configuration not stated),0.0,0.0,111.0,93.0,23.9,/,/,/
